In the supplement of paper PMC10849652:
The full data set covers some 7,900 targets. This sample favours those with a hit. About 0.6% of all pairs of compound and target were hits.

Experiments:
Assay in all cases: log2 fold change, soluble protein after heating vs DMSO (PISA); higher = thermal stabilisation; K562 cells, 10 uM, 30 min; active = over 0.2 and 3.5 SD of the protein, either way, in both replicates (recomputed)
[1] = compound: COC1=CC=C(C=C1)CN2C=CC3=C2C=C(C=C3)C(=O)NO
Procedure, shortened: (§1)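 Thermal stability values are relative to control samples and come from duplicates. They are expressed as log2 fold changes. For measurement, K562 cells (2×10^6 cells/mL) received 10 μM compound for 30 min, and aliquots were heated for 3 min over 48°C-58°C, pooled, and extracted at 4°C in PBS with 0.5% NP-40. Soluble protein, the supernatant after 21,000xg for 90 min, was quantified by TMTpro 16plex LC-MS/MS with equalised channel sums.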

filanesib = compound: CON(C)C(=O)N1N=C(c2cc(F)ccc2F)S[C@@]1(CCCN)c1ccccc1 [filanesib]
Procedure, shortened: as §1

zotarolimus = compound: CO[C@H]1C[C@@H]2CC[C@@H](C)[C@@](O)(O2)C(=O)C(=O)N2CCCC[C@H]2C(=O)O[C@H]([C@H](C)C[C@@H]2CC[C@H](n3cnnn3)[C@H](OC)C2)CC(=O)[C@H](C)/C=C(\C)[C@@H](O)[C@@H](OC)C(=O)[C@H](C)C[C@H](C)/C=C/C=C/C=C/1C [zotarolimus]
Procedure, shortened: as §1

idasanutlin = compound: COc1cc(C(=O)O)ccc1NC(=O)[C@@H]1N[C@@H](CC(C)(C)C)[C@](C#N)(c2ccc(Cl)cc2F)[C@H]1c1cccc(Cl)c1F [idasanutlin]
Procedure, shortened: as §1

alisertib = compound: COc1cc(Nc2ncc3c(n2)-c2ccc(Cl)cc2C(c2c(F)cccc2OC)=NC3)ccc1C(=O)O [alisertib]
Procedure, shortened: as §1

gefitinib = compound: COc1cc2ncnc(Nc3ccc(F)c(Cl)c3)c2cc1OCCCN1CCOCC1 [gefitinib]
Procedure, shortened: as §1

[2] = compound: COc1cccc2cc(-c3nc([C@H]4CC[C@H](C(=O)O)CC4)n4ncnc(N)c34)[nH]c12
Procedure, shortened: as §1

pictilisib = compound: CS(=O)(=O)N1CCN(Cc2cc3nc(-c4cccc5[nH]ncc45)nc(N4CCOCC4)c3s2)CC1 [pictilisib]
Procedure, shortened: as §1

[3] = compound: COc1cc2nc(-c3cc(F)ccc3O)nc(N[C@@H]3CNC[C@H]3C(C)(C)O)c2cc1OC
Procedure, shortened: as §1

lapatinib = compound: CS(=O)(=O)CCNCc1ccc(-c2ccc3ncnc(Nc4ccc(OCc5cccc(F)c5)c(Cl)c4)c3c2)o1 [lapatinib]
Procedure, shortened: as §1

Measured: log2 fold change

TMEM184C (UniProt Q9NVA4)
inactive: [1] -0.006 | filanesib 0.162 | zotarolimus -0.11 | idasanutlin -0.112 | alisertib 0.059 | gefitinib -0.043 | [2] 0.077 | pictilisib 0.162

WDR7 (UniProt Q9Y4E6)
inactive: [1] -0.04 | filanesib 0.084 | zotarolimus 0.045 | idasanutlin -0.016 | alisertib -0.076 | [3] -0.102 | gefitinib -0.027 | [2] -0.074 | lapatinib 0.003 | pictilisib -0.097

TMEM63B (UniProt Q5T3F8)
Chain of UniProt Q5T3F8 (Q5T3F8 whole entry, looked up): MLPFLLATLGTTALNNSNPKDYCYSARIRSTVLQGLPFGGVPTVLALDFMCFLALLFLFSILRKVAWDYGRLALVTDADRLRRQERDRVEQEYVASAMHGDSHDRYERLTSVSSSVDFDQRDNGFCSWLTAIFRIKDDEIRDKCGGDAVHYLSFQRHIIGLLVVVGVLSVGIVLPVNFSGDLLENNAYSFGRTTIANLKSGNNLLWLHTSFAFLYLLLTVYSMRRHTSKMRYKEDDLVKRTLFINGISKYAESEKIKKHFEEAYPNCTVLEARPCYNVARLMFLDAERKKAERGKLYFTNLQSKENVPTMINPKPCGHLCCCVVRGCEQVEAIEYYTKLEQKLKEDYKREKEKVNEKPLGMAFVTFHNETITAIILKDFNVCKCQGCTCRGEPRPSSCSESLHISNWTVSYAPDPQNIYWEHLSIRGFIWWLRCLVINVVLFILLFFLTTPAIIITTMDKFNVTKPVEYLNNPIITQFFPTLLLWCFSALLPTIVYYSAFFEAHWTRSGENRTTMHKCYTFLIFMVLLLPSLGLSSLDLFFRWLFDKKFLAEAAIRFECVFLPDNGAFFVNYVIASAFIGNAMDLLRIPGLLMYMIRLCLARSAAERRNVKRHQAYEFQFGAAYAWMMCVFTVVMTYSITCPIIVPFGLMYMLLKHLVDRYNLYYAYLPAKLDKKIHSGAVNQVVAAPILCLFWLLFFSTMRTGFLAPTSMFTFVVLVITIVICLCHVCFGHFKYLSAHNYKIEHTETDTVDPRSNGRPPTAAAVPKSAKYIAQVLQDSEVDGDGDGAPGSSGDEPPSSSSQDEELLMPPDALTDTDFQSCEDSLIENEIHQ
inactive: [1] -0.125 | filanesib -0.089 | zotarolimus -0.018 | idasanutlin 0.011 | alisertib -0.037 | [3] -0.028 | gefitinib -0.03 | [2] -0.028 | lapatinib 0.032 | pictilisib 0.003

UTP3 (UniProt Q9NQZ2)
inactive: [1] -0.058 | filanesib 0.368 | zotarolimus 0.125 | idasanutlin 0.26 | alisertib -0.09 | [3] -0.074 | [2] -0.067 | lapatinib 0.204 | pictilisib -0.06

VPS13B (UniProt Q7Z7G8)
inactive: [1] 0.019 | filanesib -0.11 | zotarolimus -0.007 | idasanutlin 0.025 | alisertib 0.07 | [3] -0.111 | gefitinib 0.019 | [2] 0.07 | lapatinib -0.018 | pictilisib 0.057

XPNPEP1 isoform 3 (UniProt Q9NQW7)
inactive: [1] 0.006 | filanesib -0.121 | zotarolimus 0.026 | idasanutlin -0.023 | alisertib 0.028 | [3] -0.009 | gefitinib 0.004 | [2] 0.038 | lapatinib 0.01 | pictilisib 0.068

TTC33 (UniProt Q6PID6)
inactive: [1] 0.094 | filanesib 0.031 | zotarolimus -0.113 | idasanutlin -0.039 | alisertib 0.071 | [3] 0.082 | [2] 0.086 | lapatinib -0.15 | pictilisib -0.093

U2AF2 (UniProt P26368)
inactive: [1] 0.038 | filanesib 0.071 | zotarolimus 0.018 | idasanutlin 0.042 | alisertib -0.089 | [3] 0.014 | gefitinib 0.028 | [2] 0.074 | lapatinib -0.013 | pictilisib 0.013

TRMT61A (UniProt Q96FX7)
inactive: [1] 0.083 | filanesib 0.136 | zotarolimus 0.077 | idasanutlin 0.025 | alisertib -0.017 | [3] -0.192 | gefitinib -0.051 | [2] -0.057 | lapatinib 0.03 | pictilisib -0.18

VTA1 (UniProt Q9NP79)
inactive: [1] -0.01 | filanesib -0.033 | zotarolimus 0.044 | idasanutlin -0.094 | alisertib -0.014 | [3] 0.056 | gefitinib -0.003 | [2] -0.008 | lapatinib -0.014 | pictilisib 0.006

XRCC1 (UniProt P18887)
inactive: [1] -0.129 | filanesib 0.088 | zotarolimus -0.018 | idasanutlin -0.045 | pictilisib -0.065

WDCP (UniProt Q9H6R7)
inactive: [1] -0.028 | filanesib -0.029 | zotarolimus 0.094 | idasanutlin -0.049 | alisertib -0.074 | [3] 0.072 | gefitinib -0.061 | [2] -0.049 | lapatinib -0.037 | pictilisib 0.126

TSC2 (UniProt P49815)
Chain of UniProt P49815 (P49815 whole entry, looked up): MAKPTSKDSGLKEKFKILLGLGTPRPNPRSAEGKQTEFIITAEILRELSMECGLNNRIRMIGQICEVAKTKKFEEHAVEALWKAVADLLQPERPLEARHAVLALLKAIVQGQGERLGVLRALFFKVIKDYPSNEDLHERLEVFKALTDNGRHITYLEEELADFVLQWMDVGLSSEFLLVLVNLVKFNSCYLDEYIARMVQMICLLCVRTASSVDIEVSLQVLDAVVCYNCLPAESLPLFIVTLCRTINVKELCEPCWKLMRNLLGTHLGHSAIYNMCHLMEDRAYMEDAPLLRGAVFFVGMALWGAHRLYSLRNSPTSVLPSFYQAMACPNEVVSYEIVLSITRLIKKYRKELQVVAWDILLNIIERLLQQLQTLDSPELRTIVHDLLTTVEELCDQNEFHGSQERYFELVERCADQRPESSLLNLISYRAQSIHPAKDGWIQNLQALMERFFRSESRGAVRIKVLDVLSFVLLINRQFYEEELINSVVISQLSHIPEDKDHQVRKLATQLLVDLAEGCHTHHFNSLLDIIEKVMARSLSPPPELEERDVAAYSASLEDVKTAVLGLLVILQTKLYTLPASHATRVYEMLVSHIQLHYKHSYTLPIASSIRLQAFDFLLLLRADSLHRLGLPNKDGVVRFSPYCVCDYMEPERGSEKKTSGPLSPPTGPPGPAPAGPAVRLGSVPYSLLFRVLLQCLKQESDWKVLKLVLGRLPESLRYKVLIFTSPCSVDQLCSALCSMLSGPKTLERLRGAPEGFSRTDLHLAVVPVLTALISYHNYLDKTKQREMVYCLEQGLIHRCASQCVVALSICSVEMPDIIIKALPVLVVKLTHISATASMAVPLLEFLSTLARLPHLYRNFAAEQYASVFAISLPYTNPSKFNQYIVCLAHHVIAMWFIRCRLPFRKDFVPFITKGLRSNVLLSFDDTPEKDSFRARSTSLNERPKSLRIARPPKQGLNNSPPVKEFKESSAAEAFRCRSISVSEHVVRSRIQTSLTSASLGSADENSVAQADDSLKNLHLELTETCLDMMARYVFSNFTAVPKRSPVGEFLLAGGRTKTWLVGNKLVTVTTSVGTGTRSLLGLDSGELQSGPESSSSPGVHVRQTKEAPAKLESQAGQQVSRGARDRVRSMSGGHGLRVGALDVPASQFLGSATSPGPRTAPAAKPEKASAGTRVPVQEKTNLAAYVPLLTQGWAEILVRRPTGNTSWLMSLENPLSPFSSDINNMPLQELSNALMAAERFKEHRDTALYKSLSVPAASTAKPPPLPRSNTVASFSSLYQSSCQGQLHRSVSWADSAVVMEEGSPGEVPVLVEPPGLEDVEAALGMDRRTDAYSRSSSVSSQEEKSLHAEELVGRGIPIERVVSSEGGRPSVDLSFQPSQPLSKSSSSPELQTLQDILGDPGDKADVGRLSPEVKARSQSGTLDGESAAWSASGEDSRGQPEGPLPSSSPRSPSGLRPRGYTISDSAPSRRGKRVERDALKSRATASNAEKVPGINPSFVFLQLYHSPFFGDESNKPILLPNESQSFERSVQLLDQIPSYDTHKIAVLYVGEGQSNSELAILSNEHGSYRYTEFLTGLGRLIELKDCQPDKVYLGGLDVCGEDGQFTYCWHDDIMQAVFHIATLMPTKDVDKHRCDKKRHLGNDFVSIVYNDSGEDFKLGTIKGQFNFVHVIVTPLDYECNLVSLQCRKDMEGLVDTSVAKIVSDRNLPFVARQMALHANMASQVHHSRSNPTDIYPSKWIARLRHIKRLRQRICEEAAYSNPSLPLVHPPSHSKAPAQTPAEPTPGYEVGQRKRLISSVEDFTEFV
inactive: [1] 0.361 | filanesib 0.198 | zotarolimus -0.181 | idasanutlin 0.017 | alisertib 0.195 | [3] -0.039 | [2] 0.139 | lapatinib 0.135 | pictilisib 0.076

UBR2 (UniProt Q8IWV8)
inactive: [1] -0.016 | filanesib 0.027 | zotarolimus -0.105 | idasanutlin 0.054 | alisertib -0.041 | [3] 0.024 | gefitinib -0.021 | [2] 0.061 | lapatinib 0.052 | pictilisib 0.036

UBA52 (UniProt P62987)
inactive: [1] 0 | filanesib 0.519 | zotarolimus -0.171 | idasanutlin 0.308 | alisertib -0.131 | [3] -0.203 | [2] -0.275 | lapatinib 0.141 | pictilisib -0.177

TMEM128 (UniProt Q5BJH2)
inactive: [1] -0.065 | filanesib 0.152 | zotarolimus -0.181 | idasanutlin 0.035 | [3] 0.025 | gefitinib 0.076 | lapatinib -0.068

VTI1A (UniProt Q96AJ9)
Chain of UniProt Q96AJ9 (Q96AJ9 whole entry, looked up): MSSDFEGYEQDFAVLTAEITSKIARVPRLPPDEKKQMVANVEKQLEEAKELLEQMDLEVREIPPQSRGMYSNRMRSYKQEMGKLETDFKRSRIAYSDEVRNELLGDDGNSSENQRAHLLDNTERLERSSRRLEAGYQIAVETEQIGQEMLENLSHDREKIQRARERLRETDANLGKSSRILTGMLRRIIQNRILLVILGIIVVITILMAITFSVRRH
inactive: [1] 0.014 | filanesib -0.015 | zotarolimus -0.024 | idasanutlin -0.023 | alisertib -0.039 | [3] -0.003 | gefitinib 0.024 | [2] 0 | lapatinib 0.021 | pictilisib -0.022

UHRF1BP1 (UniProt Q6BDS2)
Chain of UniProt Q6BDS2 (Q6BDS2 whole entry, looked up): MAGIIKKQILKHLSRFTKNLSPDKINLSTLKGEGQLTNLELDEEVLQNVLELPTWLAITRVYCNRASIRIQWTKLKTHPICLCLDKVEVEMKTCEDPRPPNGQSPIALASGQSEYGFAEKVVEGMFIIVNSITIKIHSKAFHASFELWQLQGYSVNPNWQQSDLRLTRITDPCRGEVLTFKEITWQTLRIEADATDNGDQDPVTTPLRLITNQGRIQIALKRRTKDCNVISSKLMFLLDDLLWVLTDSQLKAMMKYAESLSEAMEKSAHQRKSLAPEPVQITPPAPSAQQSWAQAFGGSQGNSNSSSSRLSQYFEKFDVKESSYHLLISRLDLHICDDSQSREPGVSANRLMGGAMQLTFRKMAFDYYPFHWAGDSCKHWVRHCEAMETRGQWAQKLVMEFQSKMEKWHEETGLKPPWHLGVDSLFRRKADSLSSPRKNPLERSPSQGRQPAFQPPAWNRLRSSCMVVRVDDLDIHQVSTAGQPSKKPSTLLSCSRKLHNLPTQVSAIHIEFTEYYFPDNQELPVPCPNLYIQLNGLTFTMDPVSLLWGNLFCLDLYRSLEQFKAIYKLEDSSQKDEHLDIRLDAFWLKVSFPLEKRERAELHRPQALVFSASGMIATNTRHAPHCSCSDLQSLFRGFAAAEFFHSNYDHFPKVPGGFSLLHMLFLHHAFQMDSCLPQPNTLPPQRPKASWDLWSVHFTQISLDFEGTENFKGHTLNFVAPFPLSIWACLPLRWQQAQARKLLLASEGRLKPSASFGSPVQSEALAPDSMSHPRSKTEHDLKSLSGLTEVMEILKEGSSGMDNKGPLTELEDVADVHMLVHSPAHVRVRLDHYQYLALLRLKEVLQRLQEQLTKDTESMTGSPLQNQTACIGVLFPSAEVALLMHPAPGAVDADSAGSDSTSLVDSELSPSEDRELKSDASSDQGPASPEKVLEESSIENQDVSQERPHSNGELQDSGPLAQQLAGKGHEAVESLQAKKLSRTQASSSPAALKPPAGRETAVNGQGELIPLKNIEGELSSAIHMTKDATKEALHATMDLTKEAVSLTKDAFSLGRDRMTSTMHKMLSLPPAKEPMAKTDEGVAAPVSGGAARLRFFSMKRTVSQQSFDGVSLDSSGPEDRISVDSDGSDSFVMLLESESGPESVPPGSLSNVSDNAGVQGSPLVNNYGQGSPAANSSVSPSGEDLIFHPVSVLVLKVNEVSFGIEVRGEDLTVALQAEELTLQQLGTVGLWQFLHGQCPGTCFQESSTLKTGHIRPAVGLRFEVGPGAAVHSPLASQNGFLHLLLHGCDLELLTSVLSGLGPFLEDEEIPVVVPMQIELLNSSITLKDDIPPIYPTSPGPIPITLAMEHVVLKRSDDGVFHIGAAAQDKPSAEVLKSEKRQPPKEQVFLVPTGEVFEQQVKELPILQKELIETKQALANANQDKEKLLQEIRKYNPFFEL
inactive: [1] -0.025 | filanesib 0.079 | zotarolimus 0.161 | idasanutlin -0.029 | alisertib -0.033 | [3] 0.104 | gefitinib 0.045 | [2] 0.037 | lapatinib 0.038 | pictilisib 0.032

TRABD (UniProt Q9H4I3)
inactive: [1] 0.001 | filanesib 0.051 | zotarolimus 0.11 | idasanutlin 0.167 | alisertib -0.109 | [3] 0.198 | gefitinib 0.149 | [2] -0.006 | lapatinib 0.081 | pictilisib 0.15

TTC4 (UniProt O95801)
Chain of UniProt O95801 (O95801 whole entry, looked up): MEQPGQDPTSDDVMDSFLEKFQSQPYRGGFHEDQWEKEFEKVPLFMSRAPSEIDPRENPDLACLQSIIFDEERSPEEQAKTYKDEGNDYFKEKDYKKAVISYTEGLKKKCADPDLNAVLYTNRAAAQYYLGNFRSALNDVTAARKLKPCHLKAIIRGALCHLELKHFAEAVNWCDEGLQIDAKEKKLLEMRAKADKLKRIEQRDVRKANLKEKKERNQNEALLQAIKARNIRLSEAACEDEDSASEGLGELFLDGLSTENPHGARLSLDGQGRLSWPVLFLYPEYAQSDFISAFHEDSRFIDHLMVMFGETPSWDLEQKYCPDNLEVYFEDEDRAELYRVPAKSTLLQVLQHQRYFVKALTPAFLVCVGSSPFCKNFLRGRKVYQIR
inactive: [1] 0.087 | filanesib 0.004 | zotarolimus 0.016 | idasanutlin -0.003 | alisertib 0.029 | [3] 0.054 | gefitinib 0.032 | [2] -0.072 | lapatinib -0.003 | pictilisib -0.016

TMEM161B (UniProt Q8NDZ6)
inactive: [1] -0.055 | filanesib -0.008 | zotarolimus -0.035 | idasanutlin -0.16 | alisertib 0.006 | [3] 0.013 | gefitinib 0.087 | [2] -0.015 | lapatinib -0.056 | pictilisib 0.097

UTP14A (UniProt Q9BVJ6)
inactive: [1] -0.114 | filanesib 0.336 | zotarolimus -0.022 | idasanutlin 0.161 | alisertib -0.077 | [3] -0.111 | gefitinib -0.062 | [2] -0.138 | lapatinib 0.156 | pictilisib -0.174

TRAPPC13 isoform 5 (UniProt A5PLN9)
inactive: [1] 0.094 | filanesib 0.052 | zotarolimus 0.045 | idasanutlin -0.016 | alisertib -0.123 | [3] 0.009 | gefitinib 0.005 | [2] -0.046 | lapatinib 0.116 | pictilisib 0.015

TOM1L2 (UniProt Q6ZVM7)
inactive: [1] -0.04 | filanesib 0.029 | zotarolimus -0.036 | idasanutlin -0.002 | gefitinib 0.028

UBE3B (UniProt Q7Z3V4)
inactive: [1] 0.03 | filanesib 0.058 | zotarolimus 0.086 | idasanutlin 0.065 | [3] 0.247 | gefitinib -0.037 | lapatinib 0.212

UBXN10 (UniProt Q96LJ8)
inactive: [1] 0.059 | filanesib 0.038 | zotarolimus -0.049 | alisertib 0.016 | [3] -0.071 | gefitinib -0.079 | [2] -0.11 | lapatinib 0.097 | pictilisib -0.008

TRIM4 (UniProt Q9C037)
inactive: [1] -0.066 | filanesib 0.003 | zotarolimus 0.056 | idasanutlin -0.208 | alisertib -0.088 | [3] 0.129 | gefitinib -0.155 | [2] -0.137 | lapatinib -0.011 | pictilisib 0.202

UNC119B (UniProt A6NIH7)
inactive: [1] -0.232 | filanesib 0.059 | zotarolimus 0.074 | idasanutlin -0.034 | alisertib -0.185 | [3] 0.069 | gefitinib 0.116 | [2] -0.002 | lapatinib 0.06 | pictilisib 0.092

UTP4 (UniProt Q969X6)
inactive: [1] -0.05 | filanesib -0.043 | zotarolimus -0.017 | idasanutlin -0.034 | alisertib -0.095 | [3] 0.132 | gefitinib 0 | [2] 0.029 | lapatinib -0.006 | pictilisib 0.035

TOE1 (UniProt Q96GM8)
inactive: [1] -0.06 | filanesib 0.246 | zotarolimus 0.023 | idasanutlin 0.032 | alisertib -0.075 | [3] 0.039 | gefitinib 0.014 | [2] -0.162 | lapatinib 0.076 | pictilisib -0.054

TSG101 (UniProt Q99816)
Chain of UniProt Q99816 (Q99816 whole entry, looked up): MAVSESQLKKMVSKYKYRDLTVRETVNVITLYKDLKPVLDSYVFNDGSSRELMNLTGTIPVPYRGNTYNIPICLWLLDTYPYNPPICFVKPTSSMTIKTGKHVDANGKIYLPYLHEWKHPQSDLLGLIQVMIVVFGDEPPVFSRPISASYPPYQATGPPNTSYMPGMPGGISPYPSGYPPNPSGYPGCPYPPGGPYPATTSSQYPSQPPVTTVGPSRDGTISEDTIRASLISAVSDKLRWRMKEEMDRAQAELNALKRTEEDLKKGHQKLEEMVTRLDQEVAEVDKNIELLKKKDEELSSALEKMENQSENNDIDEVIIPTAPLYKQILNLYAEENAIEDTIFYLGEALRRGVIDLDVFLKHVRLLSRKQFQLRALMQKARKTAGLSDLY
inactive: [1] 0 | filanesib -0.07 | zotarolimus 0.029 | idasanutlin -0.031 | alisertib -0.049 | [3] 0.007 | gefitinib 0.011 | [2] 0.016 | lapatinib -0.013 | pictilisib 0.025

TMEM104 (UniProt Q8NE00)
inactive: [1] 0.134 | zotarolimus -0.01 | idasanutlin -0.081 | alisertib -0.012 | [3] 0.016 | gefitinib 0.061 | [2] 0.164 | lapatinib -0.156 | pictilisib -0.341
